Our source for the ETS1 binding intensity values is the supplement of paper PMC10681739.

Over roughly 4,100 sequences, “arbitrary fluorescence units” has its median near 780; the highest 2% begin near 22,000. Many of the other results were omitted from the sample, so the highest values are more common in it than they were.

The target of this assay is T1, ETS1 (UniProt P14921).
T1 sequence: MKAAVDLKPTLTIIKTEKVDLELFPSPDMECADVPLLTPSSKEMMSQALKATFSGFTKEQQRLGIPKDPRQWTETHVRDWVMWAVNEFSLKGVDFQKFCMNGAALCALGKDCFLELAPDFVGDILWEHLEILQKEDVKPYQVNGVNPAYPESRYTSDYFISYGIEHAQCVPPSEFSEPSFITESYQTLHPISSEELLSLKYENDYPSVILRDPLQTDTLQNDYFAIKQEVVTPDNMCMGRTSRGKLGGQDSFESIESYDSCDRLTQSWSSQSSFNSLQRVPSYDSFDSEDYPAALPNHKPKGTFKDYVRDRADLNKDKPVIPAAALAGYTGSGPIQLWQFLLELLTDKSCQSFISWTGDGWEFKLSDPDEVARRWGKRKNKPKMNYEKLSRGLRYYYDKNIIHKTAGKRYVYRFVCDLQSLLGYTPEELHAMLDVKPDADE
The assay is described as follows: ETS1 binding intensity (PBM fluorescence), ETS1 alone (arbitrary fluorescence units); higher = stronger binding. Conditions: ETS1 concentration 1 nM; RUNX1 concentration 0 nM. The method in brief:
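Recombinant full-length human ETS1 was applied at 1 nM, without RUNX1, to double-stranded Agilent 4 × 180k arrays of 36-bp genomic probes carrying a mutated RUNX1 partner site, following standard PBM protocols. Detection used an anti-ETS1 antibody (Cell Signaling Technology 14069) and an Alexa488-conjugated secondary antibody, with scanning on a GenePix 4400A. Each sequence was printed as four replicate spots. Binding level is the spot fluorescence intensity, summarised across replicates and not normalised.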
TTCACGCTCCGTAAGCTCGCTCCTTCCGGGACGCAG returned an ETS1 binding intensity of 643.
The same measure for ACCAAGTTTCGGGCAGGATCTTCCTGTAGTTTGCCT: 566; for CTTGACTTAACTACAAGACAGGATGGGTTGATGAAG: 426; for AGCTTCCTGTTTGGCCTTGCTGATGTCACCCCATTA: 27600.
The value for TCCTGGCTGCCCCCAAGGCCAGGAAGAGCGAAAACA was 434; that for TGGCCTCTTCGGCCCTGGCCTTGACTTCCTTTCCTC was 362; that for TTCTCTGGGGACAATTAGGGTTTCTGGGTTTCCTGA was 457.
The same measure for CCTGGGGGGCCGGAAGCCCCGCTTCGGCCCCAGCCC: 2820.
CACGGTCTTTGCCGCTCAGCTTCCCGGAGTCCGCGC came in with an ETS1 binding intensity of 458.
In turn, GTGGGGCGGGCTTCCGGCGCTCCCACCGTGAGCCGA gave an ETS1 binding intensity of 8140.
The same measure for CGGGCACGTCCTACGGCAGCAACGTCCGCCGCGCCG: 540; for AAAGCATTTCCTGCCTTGACTTAACTACAAGACAGG: 25700; for TACAGCTTCCTTCACCCCACTTGGGGCCTGGGTTAC: 1140.
The value for TTGGCCTGGGCTCTGGGCCACTTCCTGTGCTCTCCA was 5490; that for AAGGTCGAGGTCTCGGCTTCCCCGGAACTTTTTGCT was 295; that for CCCACCTCGGCCCACGCCGAGCGTGGCGGAACAGCT was 385.
The same measure for CTGAAACAGGAAACAGACAAAGTCACAAGGTTCGCA: 5430; for TTTCCACTTCCTGTTCTACTTGGGGCTACTGACTCA: 25500.
Sequence GACTTCCTGTTGAAGATTGGCCTCTTCGGTAGCACA showed an ETS1 binding intensity of 44600.
The same measure for CTCTGCTTCCTGTCTTTGAATGCCTCTGTGATTTTC: 13400; for CACTTCCTGTCAAAGCCAGTTCCTTAGCCGCTTAGG: 45000; for CCTGCTGTGACTTCGGCTGTTTTCCTGGCCTGTGAG: 387.
The value for TCTCCCTGCCCGCGAGTCAAAGCCACTTCCTTTTCC was 917; that for GAAGGGAGGAAGCCTGAGAACTGTTGTCTCCTGAAG was 424.
Regarding TTTATCCTTATTTCCTGGCTTCGCCTACAAGCACAG, the ETS1 binding intensity is 5090.
The value for CGTACGCGCACTTCCGGTCTTTGTGACTTGCAGCTC was 38700; that for TTCTGCTACATCCTGCCCACTCCCTGTGACTTCCAC was 9350; that for TGTCATCCCGGAAACTGATAACAAGACCTCGAGTCA was 4740.
The value for TGGGGCCTTGTTATCACAGCACTTCCTGTTTGCTTT was 7990; that for CACCTGACTACAAGGCACACGAACATCCTTATCACA was 655; that for CTCCAAGCCCAGAGAGCACCCCTTCCTGCCCGGACA was 737.
The value for TGCTTCCGGCGGGCGCTTGCTCCCCGAGGTCGGCAA was 24800.
CACCCAAGGATATGCTTTTTTTTGGCAAGTCACATC: the ETS1 binding intensity is 604.
